Records with an inconclusive call do not appear. Entries that show only a call come without a potency. Active and inactive are the calls of the source. Unless noted, the call rests on the fitted dose curve; in most records, active means well fitted curve in the direction sought with a large enough effect in the repeat runs; inconclusive means weak or mixed curves; inactive means no such curve, though single readings can be large; an effect the other way counts as inactive or inconclusive.
Tests used:
[1] = qHTS assay to identify small molecule antagonists of the thyroid receptor (TR) signaling pathway - cell viability counter screen (AID 743064); further: nearly all actives have a fitted effect of over 50% in size; further: potency means the concentration at half of the fitted maximal effect
Summary of the method: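 CellTiter-Fluor readout, 30 min at 37 °C/5% CO2, following 23.5 h incubation of GH3.TRE-Luc cells with test compound and 1 nM T3 (final).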

[2] = qHTS assay to identify small molecule antagonists of the thyroid receptor (TR) signaling pathway (AID 743065); further: nearly all actives have a fitted effect of over 55% in size; further: potency means the concentration at half of the fitted maximal effect
Summary of the method: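 GH3.TRE-Luc rat pituitary cells carrying two TR response elements driving luciferase were plated for 4 h, given compound plus 1 nM T3 (final), and incubated 23.5 h at 37 C. ONE-Glo luminescence measured reporter inhibition; CellTiter-Fluor fluorescence tracked cytotoxicity.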

[3] = tested on: thyroid hormone receptor (rat, GH3 cells); experiment: qHTS assay to identify small molecule agonists of the thyroid receptor (TR) signaling pathway (AID 743066; calls by dose curve)
[4] = qHTS assay to identify small molecule antagonists of the estrogen receptor alpha (ER-alpha) signaling pathway using the BG1 cell line - cell viability counter screen (AID 743081);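 further: compound given together with 17beta-estradiol as the ER stimulus; series mostly up to about 70 µM; nearly all actives have a fitted effect of over 45% in size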
Aromatase (Homo sapiens) = Aromatase (Homo sapiens) (UniProt P11511); experiment: qHTS assay to identify aromatase inhibitors (AID 743083); further: series mostly up to about 70 µM; nearly all actives have a fitted effect of over 55% in size
Chain of Aromatase (Homo sapiens) (P11511 whole entry, looked up): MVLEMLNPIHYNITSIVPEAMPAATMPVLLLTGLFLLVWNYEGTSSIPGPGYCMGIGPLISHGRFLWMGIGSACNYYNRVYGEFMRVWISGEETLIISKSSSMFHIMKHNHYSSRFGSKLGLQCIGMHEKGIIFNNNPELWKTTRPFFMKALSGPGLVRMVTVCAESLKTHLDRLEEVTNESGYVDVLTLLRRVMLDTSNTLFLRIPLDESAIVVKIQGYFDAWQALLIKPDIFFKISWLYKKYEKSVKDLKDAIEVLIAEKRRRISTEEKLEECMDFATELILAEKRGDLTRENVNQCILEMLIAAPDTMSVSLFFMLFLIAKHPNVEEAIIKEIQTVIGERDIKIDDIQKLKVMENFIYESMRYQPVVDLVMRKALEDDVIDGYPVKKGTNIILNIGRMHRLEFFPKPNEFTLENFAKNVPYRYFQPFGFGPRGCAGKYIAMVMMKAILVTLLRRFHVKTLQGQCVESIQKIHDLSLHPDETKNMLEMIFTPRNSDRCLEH

[5] = qHTS assay to identify small molecule antagonists of the estrogen receptor alpha (ER-alpha) signaling pathway - cell viability counter screen (AID 743074; calls by dose curve;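 further: HEK293 cells carrying ER-alpha-UAS-bla reporter stimulated with 17beta-estradiol; nearly all actives have a fitted effect of over 45% in size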)
[6] = target: Estrogen receptor (Homo sapiens) (UniProt P03372); experiment: qHTS assay to identify small molecule antagonists of the estrogen receptor alpha (ER-alpha) signaling pathway (AID 743069; active means well fitted curve in the direction sought with a large enough effect in the signal ratio in the repeat runs, not every such curve was filed as active; the % refers to the signal ratio)
Chain of Estrogen receptor (Homo sapiens) (P03372 whole entry, looked up): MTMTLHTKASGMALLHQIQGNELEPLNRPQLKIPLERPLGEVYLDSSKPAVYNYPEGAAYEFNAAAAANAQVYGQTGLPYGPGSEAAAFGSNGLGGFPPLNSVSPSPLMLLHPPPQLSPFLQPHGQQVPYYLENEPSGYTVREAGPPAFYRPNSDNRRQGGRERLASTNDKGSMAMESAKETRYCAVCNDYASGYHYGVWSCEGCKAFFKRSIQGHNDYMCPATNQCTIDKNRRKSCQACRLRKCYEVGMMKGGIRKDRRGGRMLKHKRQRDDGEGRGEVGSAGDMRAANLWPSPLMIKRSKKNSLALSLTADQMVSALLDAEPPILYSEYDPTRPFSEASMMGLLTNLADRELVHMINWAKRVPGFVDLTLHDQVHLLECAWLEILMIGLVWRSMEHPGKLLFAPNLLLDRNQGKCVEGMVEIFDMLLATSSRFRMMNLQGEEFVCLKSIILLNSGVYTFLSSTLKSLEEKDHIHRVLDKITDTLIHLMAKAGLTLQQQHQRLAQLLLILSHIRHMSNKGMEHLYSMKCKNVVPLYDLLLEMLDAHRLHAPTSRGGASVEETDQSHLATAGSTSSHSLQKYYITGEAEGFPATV
Summary of the method: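 Estradiol-stimulated ER-alpha-UAS-bla HEK293 cells, 18 hr compound exposure at 37C. LiveBLAzer B/G substrate, 2 hr RT, fluorescence read.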

[7] = target: Estrogen receptor (Homo sapiens) (UniProt P03372); experiment: qHTS assay to identify small molecule agonists of the estrogen receptor alpha (ER-alpha) signaling pathway (AID 743075; calls by dose curve;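 further: HEK293 GripTite cells with ER-alpha and UAS-driven beta-lactamase reporter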)
[8] = target: Estrogen receptor (Homo sapiens) (UniProt P03372); experiment: qHTS assay to identify small molecule agonists of the estrogen receptor alpha (ER-alpha) signaling pathway using the BG1 cell line (AID 743079); further: nearly all actives have a fitted effect of over 20% in size
[9] = qHTS assay to identify small molecule antagonists of the estrogen receptor alpha (ER-alpha) signaling pathway using the BG1 cell line (AID 743080; calls by dose curve;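 further: BG1 cells stimulated with 17beta-estradiol alongside compound; series mostly up to about 70 µM; nearly all actives have a fitted effect of over 25% in size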)
Summary of the method: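 Endogenous full-length ER-alpha in BG1-Luc-4E2 cells drives a stably integrated 4×ERE luciferase gene; compounds were tested against 17beta-estradiol over 21.5 h, with luminescence and multiplexed viability fluorescence recorded.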

## c1ccc(SCCSc2ccccc2)cc1
[1]
  Potency: inactive
[2]
  Potency: inactive
[3]
  Potency: inactive
[4]
  outcome: inactive
Aromatase (Homo sapiens)
  Potency: inactive

## C=CCOc1nc(OCC=C)nc(OCC=C)n1
[1]
  Potency: inactive
[2]
  Potency: inactive
[3]
  Potency: inactive
[5]
  outcome: inactive
[4]
  outcome: inactive
Aromatase (Homo sapiens)
  Potency: inactive

## OCCCCCCO
[1]
  Potency: inactive
[2]
  Potency: inactive
[3]
  Potency: inactive
[5]
  outcome: inactive
[4]
  outcome: inactive
Aromatase (Homo sapiens)
  Potency: inactive

## C=C(C)[C@@H]1CCC2=CC(=O)C[C@@H](C)[C@]2(C)C1
[1]
  Potency: inactive
[3]
  Potency: inactive
[6]
  Potency: inactive
[5]
  outcome: inactive
[7]
  Potency: inactive
[8]
  Potency: inactive
[9]
  Potency: inactive
[4]
  outcome: inactive

## Cc1onc(-c2ccccc2)c1-c1ccc(S(N)(=O)=O)cc1
[1]
  Potency: inactive
[2]
  Potency: inactive
[3]
  Potency: inactive
[5]
  outcome: inactive
[4]
  outcome: inactive
Aromatase (Homo sapiens)
  Potency: inactive

## COc1cc(C(=O)N2CCOCC2)cc(OC)c1OC
[1]
  Potency: inactive
[2]
  Potency: inactive
[3]
  Potency: inactive
[5]
  outcome: inactive
[4]
  outcome: inactive
Aromatase (Homo sapiens)
  Potency: inactive

## C[C@H]1O[C@@H](n2cc(F)c(=O)[nH]c2=O)[C@H](O)[C@@H]1O
[1]
  Potency: inactive
[2]
  Potency: inactive
[3]
  Potency: inactive
[5]
  outcome: inactive
[4]
  outcome: inactive
Aromatase (Homo sapiens)
  Potency: inactive

## NS(=O)(=O)c1cc2c(cc1Cl)NC(CSCc1ccccc1)=NS2(=O)=O
[1]
  Potency: inactive
[3]
  Potency: inactive
[6]
  Potency: inactive
[5]
  outcome: inactive
[7]
  Potency: inactive
[8]
  Potency: inactive
[9]
  Potency: inactive
[4]
  outcome: inactive
Aromatase (Homo sapiens)
  Potency: inactive

## N#CCc1ccccc1[N+](=O)[O-]
[1]
  Potency: inactive
[2]
  Potency: inactive
[3]
  Potency: inactive
[5]
  outcome: inactive
[4]
  outcome: inactive
Aromatase (Homo sapiens)
  Potency: inactive

## c1cc(CN2CCCCC2)cc(OCCCNc2nc3ccccc3s2)c1
[1]
  Potency: 11.9 µM (active)
[2]
  Potency: 23.7 µM (active)
[6]
  Potency: inactive
[7]
  Potency: inactive
[4]
  outcome: inactive

## C1=C\CC/C=C\CC/C=C\CC/1
[1]
  Potency: inactive
[2]
  Potency: inactive
[3]
  Potency: inactive
[5]
  outcome: inactive
[4]
  outcome: inactive
Aromatase (Homo sapiens)
  Potency: inactive

## Cn1cnc2c(=O)[nH]c(N)nc21
[1]
  Potency: inactive
[2]
  Potency: inactive
[3]
  Potency: inactive
[4]
  outcome: inactive
Aromatase (Homo sapiens)
  Potency: inactive

## CCCC=O
[1]
  Potency: inactive
[2]
  Potency: inactive
[3]
  Potency: inactive
[5]
  outcome: inactive
[4]
  outcome: inactive
Aromatase (Homo sapiens)
  Potency: inactive

— PubChem BioAssay (Tox21)
